The results in this text go back to the supplement of paper PMC12669032.

“And” between values parts separate entries of the source, which are not always exact repeats. Equal entries are not always repeated. A number with no mark means an inactive call.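 Rule for the calls: active = AUC reduced over 20% with Padj below 0.05 in at least 2 of 3 replicates; inactive = otherwise.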

Holding throughout (experiment): growth AUC relative to DMSO control (median of replicates) (fraction); higher = more growth (less inhibition), active = hit call of the paper
Holding throughout (details): 20 µM; 24 h

The test system of one test is Akkermansia muciniphila. Summed up:
(§1)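 In round-bottom 96-well plates sealed with pierced gas-permeable seals, gut bacterial monocultures in mGAM were grown anaerobically at 37 °C from OD600 0.05 with 20 µM compound (1% DMSO). OD600 readings were taken hourly for 24 h, and the minimum OD was set to 0. Area under the growth curve was then normalised to the plate median of solvent-only wells, or to row and column medians on the industrial chemical plate. The value given is the median of three biological replicates grown on separate days.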

The subject of another test is Bacteroides caccae. In short, it runs like this: as §1
In another test the test system is Bacteroides clarus. Summed up: as §1
The subject of another test is Bacteroides dorei. In short, it runs like this: as §1
The subject of the next test is Bacteroides stercoris. Summed up: as §1
In test [1] the test system is Bacteroides thetaiotaomicron. In short, it runs like this:
as §1

Another test relates to Bacteroides uniformis. In short, it runs like this: as §1
The test system of test [2] is Bifidobacterium longum subsp. longum. Summed up: as §1
For another test, the system named is Clostridium difficile. Summed up:
as §1

In a further test the test system is Collinsella aerofaciens. Summed up: as §1

On to `CC(Oc1ccc(Oc2ccc(Cl)cc2Cl)cc1)C(=O)O` (racemic), for which the “growth AUC” value is 0.812 with Akkermansia muciniphila; 0.991 in the test on Bacteroides caccae; 0.875 with Bacteroides clarus; 0.997 in the test with Bacteroides dorei; 0.851 in the test with Bacteroides stercoris; 0.989 in test [1]. Moreover, the “growth AUC” value with Bacteroides uniformis is 0.98; in test [2] it was 0.903; in the test with Clostridium difficile it was 1.02; in the test on Collinsella aerofaciens it was 0.995.
As to `COC(=O)[C@@H](C)N(C(=O)Cc1ccccc1)c1c(C)cccc1C`, the “growth AUC” value in the test with Akkermansia muciniphila was 0.957; in the test on Bacteroides caccae it was 0.968; in the test on Bacteroides clarus, 0.98; in the test on Bacteroides dorei it was 0.964; in the test on Bacteroides stercoris, 0.954; in [1], 0.93. The “growth AUC” value with Bacteroides uniformis is 0.897; in [2] it was 1.01; with Clostridium difficile, 0.998; with Collinsella aerofaciens it was 1.03.
Take `COC(=O)COc1ccc(Cl)cc1Cl`: the “growth AUC” value in the test on Akkermansia muciniphila was 0.95; in the test on Bacteroides caccae, 0.944; in the test with Bacteroides clarus, 0.983; with Bacteroides dorei, 0.969; with Bacteroides stercoris, 0.853; in test [1] it was 1.01. The “growth AUC” value was 1.04 with Bacteroides uniformis, 0.914 in [2], 1 with Clostridium difficile and 0.925 in the test on Collinsella aerofaciens.
With `CC(=O)CC(c1ccc(Cl)cc1)c1c(O)c2ccccc2oc1=O` (stereo not given), the “growth AUC” value with Akkermansia muciniphila is 0.928; in the test with Bacteroides caccae it was 0.939; in the test on Bacteroides clarus, 0.873; in the test with Bacteroides dorei it was 0.958; with Bacteroides stercoris it was 0.91; in test [1], 0.938. Further, the “growth AUC” value in the test with Bacteroides uniformis was 0.777 (active); in [2], 0.939; in the test with Clostridium difficile, 1.04; in the test on Collinsella aerofaciens, 1.01.
For `CCS(=O)Cc1ccccc1OC(=O)NC` (stereo not given), the “growth AUC” value in the test on Akkermansia muciniphila is 1.22; in the test with Bacteroides caccae, 0.98; in the test on Bacteroides clarus, 0.986; in the test on Bacteroides dorei, 0.943; in the test with Bacteroides stercoris, 0.992; in test [1], 1. Besides, the “growth AUC” value in the test with Bacteroides uniformis is 0.945; in test [2], 0.966; in the test with Clostridium difficile, 0.979; with Collinsella aerofaciens it was 0.977.
As to `CCOc1ccc(C(C)(C)COCc2cccc(Oc3ccccc3)c2)cc1`, the “growth AUC” value with Akkermansia muciniphila is 1.08; with Bacteroides caccae, 0.967; in the test on Bacteroides clarus it was 1.03; in the test with Bacteroides dorei, 0.967; with Bacteroides stercoris, 0.792; in [1] it was 0.958. Moreover, the “growth AUC” value in the test with Bacteroides uniformis is 1.05; in test [2], 1.48; with Clostridium difficile, 1.04; in the test on Collinsella aerofaciens, 0.967.
As for `Nc1c(Cl)c(F)nc(OCC(=O)O)c1Cl`, the “growth AUC” value in the test on Akkermansia muciniphila was 0.886; with Bacteroides caccae, 1.01; in the test with Bacteroides clarus, 0.968; with Bacteroides dorei, 1.01; with Bacteroides stercoris, 0.999; in test [1] it was 0.991. For the same compound, the “growth AUC” value was 0.955 in the test with Bacteroides uniformis, 0.917 in test [2], 1.01 in the test with Clostridium difficile and 0.97 with Collinsella aerofaciens.
In the case of `COc1ccc(/C(=C/C(=O)N2CCOCC2)c2ccc(F)cc2)cc1OC`, the “growth AUC” value in the test with Akkermansia muciniphila is 0.998; in the test on Bacteroides caccae, 1.05; in the test on Bacteroides clarus, 0.959; in the test on Bacteroides dorei, 0.953; in the test with Bacteroides stercoris, 0.921; in test [1] it was 0.997. Further, the “growth AUC” value in the test on Bacteroides uniformis is 0.984; in test [2], 0.958; in the test on Clostridium difficile, 1; in the test with Collinsella aerofaciens, 0.952.
As to `O=C(O)c1ccc(Cl)nc1`, the “growth AUC” value with Akkermansia muciniphila was 0.953; in the test on Bacteroides caccae, 0.985; with Bacteroides clarus, 1.02; in the test on Bacteroides dorei, 0.985; in the test with Bacteroides stercoris, 1.08; in test [1], 1.01. Also, the “growth AUC” value in the test with Bacteroides uniformis was 1.04; in [2], 0.902; in the test on Clostridium difficile, 1.03; with Collinsella aerofaciens, 0.999.
`COc1ccccc1N`: the “growth AUC” value with Akkermansia muciniphila is 1; with Bacteroides caccae, 1.02; in the test on Bacteroides clarus, 1.04; with Bacteroides dorei, 1.01; in the test on Bacteroides stercoris, 1.16; in [1], 1.02. The “growth AUC” value was 1.02 in the test with Bacteroides uniformis, 1.05 in test [2], 1.01 in the test with Clostridium difficile and 1.02 in the test on Collinsella aerofaciens.
`CP(=O)(O)CCC(N)C(=O)[O-].[NH4+]` (stereo not given): the “growth AUC” value in the test with Akkermansia muciniphila is 1.08; with Bacteroides caccae, 1.04; in the test with Bacteroides clarus, 1.03; with Bacteroides dorei, 0.977; with Bacteroides stercoris, 1.2; in test [1], 1. Besides, the “growth AUC” value in the test with Bacteroides uniformis is 1.02; in test [2], 1.02; in the test with Clostridium difficile, 1.01; in the test with Collinsella aerofaciens it was 1.02.
For `CCCCCCCCCCCCC1=C(OC(C)=O)C(=O)c2ccccc2C1=O`, the “growth AUC” value with Akkermansia muciniphila is 1.04; with Bacteroides caccae it was 0.926; with Bacteroides clarus, 0.934; with Bacteroides dorei, 0.969; with Bacteroides stercoris, 0.988; in test [1], 0.996. The “growth AUC” value in the test on Bacteroides uniformis was 0.987; in [2] it was 0.827; in the test with Clostridium difficile, 0.926; with Collinsella aerofaciens, 0.0278 (active).
For `CC(=NC#N)N(C)Cc1ccc(Cl)nc1`, the “growth AUC” value with Akkermansia muciniphila is 0.993 and 0.945; with Bacteroides caccae, 0.979 and 0.959; in the test on Bacteroides clarus it was 1.02 and 0.96; with Bacteroides dorei it was 0.993 and 1.01; with Bacteroides stercoris it was 1.08 and 0.985; in [1], 0.987 and 0.95. Also, the “growth AUC” value with Bacteroides uniformis is 1 and 0.993; in test [2] it was 1.03 and 0.979; in the test on Clostridium difficile, 0.986 and 1; in the test on Collinsella aerofaciens, 1.02.
